The source made the active and inactive calls. The calls were made as follows: active = hit-call score of the fitted dose curve at least 0.9, where 1 is the maximum; inactive = score below 0.9.
Key:
Conditions in all cases: mRNA level, 48 h; actives raise or lower the signal
[1] = read-out: JUN Transcription Factor, JUN (gene 3725); assay: LTEA_HepaRG_JUN: Life Technologies and Expression Analysis (LTEA) Assay for JUN Transcription Factor using HepaRG (AID 2283513)
Method in brief: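 HepaRG cells, 48 h post-plating, exposed 48 h in serum-free induction medium to 8-point half-log series (top 100 uM, 0.5% DMSO), duplicate; mRNA by qRT-PCR (TaqMan, Fluidigm), normalized to ACTB/GAPDH/POLR2A; bidirectional fit vs DMSO.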

[2] = read-out: Lipase C (LIPC), LIPC (gene 3990); assay: LTEA_HepaRG_LIPC: Life Technologies and Expression Analysis (LTEA) Assay for Lipase C (LIPC) using HepaRG (AID 2283514)
Method in brief: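 HepaRG cells, 48 h after plating, treated in duplicate for 48 h in serum-free induction medium over 8 half-log concentrations from 100 uM, 0.5% DMSO. LIPC mRNA by TaqMan qRT-PCR normalized to ACTB/GAPDH/POLR2A; bidirectional fit versus DMSO.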

[3] = read-out: Lipoprotein lipase (LPL), LPL (gene 4023); assay: LTEA_HepaRG_LPL: Life Technologies and Expression Analysis (LTEA) Assay for Lipoprotein lipase (LPL) using HepaRG (AID 2283515)
Method in brief: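 Differentiated HepaRG cells, plated 48 h, then exposed 48 h in serum-free induction medium to 8 concentrations (top 100 uM, half-log steps) in 0.5% DMSO, duplicate. LPL mRNA measured by qRT-PCR, normalized to ACTB, GAPDH and POLR2A.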

[4] = read-out: MicroRNA 122 (MIR122), gene 406906; assay: LTEA_HepaRG_MIR122: Life Technologies and Expression Analysis (LTEA) Assay for MicroRNA 122 (MIR122) using HepaRG (AID 2283516); also: the transcript read is the microRNA miR-122
Method in brief: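 Differentiated human HepaRG cells in serum-free induction medium exposed 48 h to 8 half-log concentrations from 100 uM in 0.5% DMSO, duplicate. MIR122 quantified by Fluidigm TaqMan qRT-PCR, normalised to ACTB, GAPDH, POLR2A; fold change fitted bidirectionally versus DMSO.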

[5] = read-out: matrix metalloproteinase-10 (MMP10), MMP10 (gene 4319); assay: LTEA_HepaRG_MMP10: Life Technologies and Expression Analysis (LTEA) Assay for matrix metalloproteinase-10 (MMP10) using HepaRG (AID 2283517)
Method in brief: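 Differentiated HepaRG cells in serum-free induction medium exposed 48 h in duplicate to 8-point half-log series up to 100 uM in 0.5% DMSO. mRNA quantified by qRT-PCR, normalised to ACTB, GAPDH, POLR2A; bidirectional fit versus DMSO.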

MYC, MYC (gene 4609) = assay: LTEA_HepaRG_MYC: Life Technologies and Expression Analysis (LTEA) Assay for MYC using HepaRG (AID 2283518)
Method in brief: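 MYC transcript changes, up or down relative to 0.5% DMSO, from TaqMan qRT-PCR normalized to three housekeeping genes. Human HepaRG cultures received chemicals for 48 h at eight half-log concentrations up to 100 uM, in duplicate.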

[6] = read-out: matrix metalloproteinase-3 (MMP3), MMP3 (gene 4314); assay: LTEA_HepaRG_MMP3: Life Technologies and Expression Analysis (LTEA) Assay for matrix metalloproteinase-3 (MMP3) using HepaRG (AID 2283519)
Method in brief: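 HepaRG cells (~100,000/well) in serum-free induction medium were dosed in duplicate for 48 h with an 8-point half-log series from 100 uM, 0.5% DMSO. MMP3 mRNA was quantified by Fluidigm TaqMan qRT-PCR, normalized to three housekeeping genes.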

[7] = read-out: Paternally Expressed 10 (PEG10), PEG10 (gene 23089); assay: LTEA_HepaRG_PEG10: Life Technologies and Expression Analysis (LTEA) Assay for Paternally Expressed 10 (PEG10) using HepaRG (AID 2283520)
Method in brief: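 Differentiated HepaRG cells exposed 48 h in serum-free induction medium to eight half-log concentrations topping at 100 uM, 0.5% DMSO, in duplicate. PEG10 mRNA quantified by TaqMan qRT-PCR, normalized to ACTB, GAPDH and POLR2A; bidirectional fit versus DMSO.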

[8] = read-out: Nuclear factor NF-kappa-B p105 subunit (Homo sapiens) (UniProt P19838); assay: LTEA_HepaRG_NFKB1: Life Technologies and Expression Analysis (LTEA) Assay for Nuclear Factor Kappa B Subunit 1 (NFKB1) using HepaRG (AID 2283521);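 also: TaqMan qRT-PCR transcript normalised to ACTB GAPDH and POLR2A housekeeping genes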
Method in brief: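 Human HepaRG cells receive eight half-log concentrations, highest 100 uM, for 48 h. NFKB1 expression is then quantified by qRT-PCR and analysed for up- or down-regulation relative to 0.5% DMSO vehicle.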

[9] = read-out: Protein phosphatase 2A (PPP2R4), PTPA (gene 5524); assay: LTEA_HepaRG_PPP2R4: Life Technologies and Expression Analysis (LTEA) Assay for Protein phosphatase 2A (PPP2R4) using HepaRG (AID 2283522)
Method in brief: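 Differentiated human HepaRG cells in serum-free induction medium were exposed 48 h to 8 concentrations (top 100 µM, half-log steps, duplicate) in 0.5% DMSO. PPP2R4 mRNA was measured by TaqMan qRT-PCR, normalised to ACTB, GAPDH and POLR2A, and fitted bidirectionally versus DMSO.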

[10] = read-out: Phosphatase and tensin (PTEN), PTEN (gene 5728); assay: LTEA_HepaRG_PTEN: Life Technologies and Expression Analysis (LTEA) Assay for Phosphatase and tensin (PTEN) using HepaRG (AID 2283523)
Method in brief: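 HepaRG cells, 48 h after plating, exposed in duplicate for 48 h in serum-free induction medium to 8 half-log concentrations up to 100 uM (0.5% DMSO). PTEN mRNA by qRT-PCR, normalized to ACTB, GAPDH, POLR2A; bidirectional fit versus DMSO.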

[11] = read-out: solute carrier (SLC22A1), SLC22A1 (gene 6580); assay: LTEA_HepaRG_SLC22A1: Life Technologies and Expression Analysis (LTEA) Assay for solute carrier (SLC22A1) using HepaRG (AID 2283524)
Method in brief: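 Differentiated human HepaRG cells in serum-free induction medium, exposed 48 h in duplicate to 8-point half-log series from 100 µM top in 0.5% DMSO. SLC22A1 mRNA by TaqMan qRT-PCR normalized to ACTB, GAPDH, POLR2A; bidirectional fit versus DMSO.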

[12] = read-out: Pyruvate Dehydrogenase Kinase 4 (PDK4), PDK4 (gene 5166); assay: LTEA_HepaRG_PDK4: Life Technologies and Expression Analysis (LTEA) Assay for Pyruvate Dehydrogenase Kinase 4 (PDK4) using HepaRG (AID 2283525)
Method in brief: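 HepaRG cells plated 48 h, then switched to serum-free induction medium and exposed in duplicate for 48 h to 8 half-log concentrations from 100 uM in 0.5% DMSO. PDK4 mRNA measured by qRT-PCR, normalized to ACTB, GAPDH and POLR2A; bidirectional fit versus DMSO.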

[13] = read-out: NAD(P)H dehydrogenase [quinone] 1 (NQO1), NQO1 (gene 1728); assay: LTEA_HepaRG_NQO1: Life Technologies and Expression Analysis (LTEA) Assay for NAD(P)H dehydrogenase [quinone] 1 (NQO1) using HepaRG (AID 2283526)
Method in brief: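 Differentiated human HepaRG cells in serum-free induction medium, dosed in duplicate for 48 h at 8 half-log concentrations up to 100 uM in 0.5% DMSO. NQO1 mRNA by qRT-PCR normalized to ACTB, GAPDH, POLR2A; bidirectional fit versus DMSO baseline.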

[14] = read-out: Nuclear factor erythroid 2-related factor 2 (Homo sapiens) (UniProt Q16236); assay: LTEA_HepaRG_NFE2L2: Life Technologies and Expression Analysis (LTEA) Assay for Nuclear factor erythroid 2-related factor 2 (NFE2L2) Transcription Factor using HepaRG (AID 2283527);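 also: TaqMan qRT-PCR transcript level normalised to ACTB GAPDH and POLR2A housekeeping genes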
Method in brief: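 Differentiated human HepaRG cells, serum-free induction medium, exposed 48 h in duplicate to eight half-log concentrations up to 100 uM in 0.5% DMSO. NFE2L2 mRNA by Fluidigm TaqMan qRT-PCR, normalised to ACTB, GAPDH, POLR2A; bidirectional change versus DMSO.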

[15] = read-out: succinate dehydrogenase complex iron sulfur subunit B (SDHB), SDHB (gene 6390); assay: LTEA_HepaRG_SDHB: Life Technologies and Expression Analysis (LTEA) Assay for succinate dehydrogenase complex iron sulfur subunit B (SDHB) using HepaRG (AID 2283528)
Method in brief: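 A human HepaRG culture in serum-free induction medium received test chemicals for 48 h over an eight-point range capped at 100 uM. SDHB expression change was quantified by qRT-PCR.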

[16] = read-out: Signal transducer and activator of transcription 3 (Homo sapiens) (UniProt P40763); assay: LTEA_HepaRG_STAT3: Life Technologies and Expression Analysis (LTEA) Assay for Signal transducer and activator of transcription (STAT3) using HepaRG (AID 2283529)
Method in brief: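 Differentiated HepaRG cells, serum-free induction medium, dosed 48 h in duplicate, 8 half-log concentrations from 100 uM in 0.5% DMSO. STAT3 mRNA by qRT-PCR, normalised to ACTB, GAPDH, POLR2A; bidirectional fit versus DMSO.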

[17] = read-out: solute carrier (SLCO1B1), SLCO1B1 (gene 10599); assay: LTEA_HepaRG_SLCO1B1: Life Technologies and Expression Analysis (LTEA) Assay for solute carrier (SLCO1B1) using HepaRG (AID 2283530)
Method in brief: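 SLCO1B1 transcript levels were quantified by TaqMan qRT-PCR using three housekeeping genes for normalization. This followed 48 h chemical exposure (100 uM top, half-log, 8 points, 0.5% DMSO) of HepaRG liver cells, with gain or loss fitted relative to DMSO.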

[18] = read-out: Transforming Growth Factor (TGFA), TGFA (gene 7039); assay: LTEA_HepaRG_TGFA: Life Technologies and Expression Analysis (LTEA) Assay for Transforming Growth Factor (TGFA) using HepaRG (AID 2283532)
Method in brief: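 Differentiated HepaRG cells exposed 48 hours in serum-free induction medium, 0.5% DMSO vehicle, 8-point half-log series from 100 uM, in duplicate. TGFA mRNA by TaqMan qRT-PCR, normalised to ACTB, GAPDH, POLR2A; bidirectional fit versus DMSO.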

[19] = read-out: sulfotransferase 2A1 (SULT2A1), SULT2A1 (gene 6822); assay: LTEA_HepaRG_SULT2A1: Life Technologies and Expression Analysis (LTEA) Assay for sulfotransferase 2A1 (SULT2A1) using HepaRG (AID 2283531)
Method in brief: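 Expression change of SULT2A1, by qRT-PCR with three housekeeping-gene normalization, was scored bidirectionally versus DMSO. Cells: differentiated HepaRG, dosed in duplicate for 48 h across 8 points, highest 100 µM, half-log dilution, 0.5% DMSO.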

Measured: outcome

Chain of Nuclear factor erythroid 2-related factor 2 (Homo sapiens) (Q16236 whole entry, looked up): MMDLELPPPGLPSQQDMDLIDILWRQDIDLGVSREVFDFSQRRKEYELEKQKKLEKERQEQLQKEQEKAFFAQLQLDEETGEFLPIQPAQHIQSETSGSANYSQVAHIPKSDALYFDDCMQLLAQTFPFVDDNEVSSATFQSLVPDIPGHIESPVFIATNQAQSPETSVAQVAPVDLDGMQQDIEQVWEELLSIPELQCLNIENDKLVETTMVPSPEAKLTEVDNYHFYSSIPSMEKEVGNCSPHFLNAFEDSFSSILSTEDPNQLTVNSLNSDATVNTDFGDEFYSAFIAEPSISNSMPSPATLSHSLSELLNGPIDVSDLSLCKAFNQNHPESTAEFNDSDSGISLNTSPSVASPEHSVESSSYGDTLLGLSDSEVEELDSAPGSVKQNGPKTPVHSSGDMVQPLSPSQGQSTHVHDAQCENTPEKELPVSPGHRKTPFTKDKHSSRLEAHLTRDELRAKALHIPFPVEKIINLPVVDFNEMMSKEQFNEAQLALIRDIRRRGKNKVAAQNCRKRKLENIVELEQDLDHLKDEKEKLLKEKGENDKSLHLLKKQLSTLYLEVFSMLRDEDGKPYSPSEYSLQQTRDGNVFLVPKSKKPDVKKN
Chain of Signal transducer and activator of transcription 3 (Homo sapiens) (P40763 whole entry, looked up): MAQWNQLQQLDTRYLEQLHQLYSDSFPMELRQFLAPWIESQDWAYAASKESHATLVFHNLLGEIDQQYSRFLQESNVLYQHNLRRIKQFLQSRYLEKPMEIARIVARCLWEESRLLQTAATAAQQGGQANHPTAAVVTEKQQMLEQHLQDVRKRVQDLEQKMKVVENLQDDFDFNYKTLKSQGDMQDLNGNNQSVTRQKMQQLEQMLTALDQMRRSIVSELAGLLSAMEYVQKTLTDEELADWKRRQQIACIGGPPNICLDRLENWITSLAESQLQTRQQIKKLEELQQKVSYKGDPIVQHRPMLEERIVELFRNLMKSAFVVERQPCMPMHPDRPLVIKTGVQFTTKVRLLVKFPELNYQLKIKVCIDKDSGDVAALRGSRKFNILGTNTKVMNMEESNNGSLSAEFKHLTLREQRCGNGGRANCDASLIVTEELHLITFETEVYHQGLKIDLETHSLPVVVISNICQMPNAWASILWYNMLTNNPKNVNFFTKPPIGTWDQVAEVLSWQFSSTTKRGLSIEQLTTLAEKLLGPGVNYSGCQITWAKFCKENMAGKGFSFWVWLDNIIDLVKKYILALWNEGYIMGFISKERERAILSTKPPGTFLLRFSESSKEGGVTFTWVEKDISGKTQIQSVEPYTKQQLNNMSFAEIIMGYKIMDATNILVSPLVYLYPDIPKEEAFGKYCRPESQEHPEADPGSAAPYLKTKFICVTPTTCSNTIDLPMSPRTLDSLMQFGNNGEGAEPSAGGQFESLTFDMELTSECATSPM
Chain of Nuclear factor NF-kappa-B p105 subunit (Homo sapiens) (P19838 whole entry, looked up): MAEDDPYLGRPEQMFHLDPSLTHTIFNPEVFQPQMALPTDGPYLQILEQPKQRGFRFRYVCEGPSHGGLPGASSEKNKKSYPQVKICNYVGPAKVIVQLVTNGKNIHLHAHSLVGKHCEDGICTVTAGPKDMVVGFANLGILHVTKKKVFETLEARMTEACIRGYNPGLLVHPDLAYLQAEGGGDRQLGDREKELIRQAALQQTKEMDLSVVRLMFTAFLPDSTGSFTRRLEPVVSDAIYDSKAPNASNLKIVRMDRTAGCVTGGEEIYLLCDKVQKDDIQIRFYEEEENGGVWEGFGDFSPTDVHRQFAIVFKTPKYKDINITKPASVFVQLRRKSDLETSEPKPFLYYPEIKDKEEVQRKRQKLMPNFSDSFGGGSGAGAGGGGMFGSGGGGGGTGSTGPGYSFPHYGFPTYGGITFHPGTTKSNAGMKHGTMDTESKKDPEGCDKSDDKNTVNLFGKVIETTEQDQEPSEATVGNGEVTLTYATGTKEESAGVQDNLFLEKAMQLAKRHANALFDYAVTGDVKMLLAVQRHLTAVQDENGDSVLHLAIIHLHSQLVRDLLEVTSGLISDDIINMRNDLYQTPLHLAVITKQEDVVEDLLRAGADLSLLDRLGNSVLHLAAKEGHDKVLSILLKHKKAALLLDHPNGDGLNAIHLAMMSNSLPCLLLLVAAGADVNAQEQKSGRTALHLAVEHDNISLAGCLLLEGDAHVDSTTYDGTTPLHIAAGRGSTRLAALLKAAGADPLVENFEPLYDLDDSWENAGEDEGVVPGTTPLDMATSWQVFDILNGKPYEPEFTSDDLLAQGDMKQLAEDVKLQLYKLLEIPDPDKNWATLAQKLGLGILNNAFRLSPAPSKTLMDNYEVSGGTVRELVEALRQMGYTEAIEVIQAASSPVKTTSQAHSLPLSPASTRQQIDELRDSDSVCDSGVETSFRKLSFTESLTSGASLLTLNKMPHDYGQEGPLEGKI

CCOC(=O)CC(CC(=O)OCC)(OC(C)=O)C(=O)OCC
not listed: [19]
inactive: all other assays above

C1N2CN3CN1CN(C2)C3
inactive: all assays above

CCCCCCCCCCCCc1ccccc1
inactive: all assays above

Reference: PubChem BioAssay (EPA / NIEHS)
